Source: PubChem BioAssay (several laboratories)
Hits are enriched below; roughly 3.4% of the tested compounds scored in any of these assays.
ADAM10 inh – inhibitors of human ADAM10 | recombinant ADAM10, EDANS/DABCYL FRET peptide cleavage, 3 h | inhibition, % at 7 µM | actives 0.62% (n = 370,000) | AID 720582;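 active = inhibition above a per-campaign cutoff equal to the mean of compounds falling between control-based bounds plus 3 SD, cut at about 20% in these data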;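 note: 0% = DMSO wells while the 100% control is not disclosed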
Target sequence (O14672 214-748 limits assumed): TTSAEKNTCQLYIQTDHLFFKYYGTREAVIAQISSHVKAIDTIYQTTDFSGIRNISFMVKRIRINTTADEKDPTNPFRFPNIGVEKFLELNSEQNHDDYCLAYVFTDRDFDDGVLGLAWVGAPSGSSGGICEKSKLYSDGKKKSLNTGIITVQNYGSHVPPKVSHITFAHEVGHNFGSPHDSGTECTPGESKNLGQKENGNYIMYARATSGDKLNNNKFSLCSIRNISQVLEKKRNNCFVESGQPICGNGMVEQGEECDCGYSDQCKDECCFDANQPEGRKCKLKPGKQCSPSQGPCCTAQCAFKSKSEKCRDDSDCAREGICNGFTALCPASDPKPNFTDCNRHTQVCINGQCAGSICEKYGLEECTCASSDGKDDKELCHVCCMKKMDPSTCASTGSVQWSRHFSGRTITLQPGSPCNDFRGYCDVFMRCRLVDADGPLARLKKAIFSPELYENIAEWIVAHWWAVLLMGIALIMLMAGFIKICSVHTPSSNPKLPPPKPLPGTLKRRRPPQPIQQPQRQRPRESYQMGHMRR
HGIII-sPLA2 inh – Inhibits HGIII-sPLA2 liposome hydrolysis, primary screen. Q9NZ20. inhibition, % at 12.2 µM. actives 0.56% (n = 370,000). QFRET BODIPY PC-A2 liposome hydrolysis, fluorescence. AID 743126;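 active = inhibition above mean plus 3 SD of compounds lying within the high and low control bounds, cut at about 19% in these data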;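 note: 0% = median of test compound wells and 100% = no enzyme DMSO wells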
NRP1-CendR mod – NRP-1/CendR interaction modulation. O14786. AID 602438. actives 0.85% (n = 360,000). inhibition, % at 25 µM. FAM-RPARPAR peptide binding to NRP-1, fluorescence polarization;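 active = inhibition or corrected inhibition above about 18%, plus a signal ratio from 0.5 to 1.5, limit read from the data, passing the limit was not always enough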
KLK7 zymogen act – proKLK7 (human) activation, primary screen. actives 0.9% (n = 370,000). purified proKLK7, EDANS-DABCYL substrate fluorescence; 100% is mature enzyme control, 0% vehicle. P49862. activation, % at 7 µM. AID 652039;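 active = activation above the mean of all tested compounds plus 3 SD, computed per campaign excluding outliers beyond control limits, cut at about 13% in these data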
ADAM17 inh – ADAM17 inhibition, QFRET primary screen; P78536; recombinant ADAM17, EDANS/DABCYL FRET peptide cleavage; inhibition, % at 6.95 µM; actives 0.83% (n = 370,000); AID 720648;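 active = inhibition above the mean of compounds lying between control limits plus 3 SD, set per campaign, cut at about 8.5% in these data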;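 note: 0% = DMSO-only wells as the low control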
KLK7 act conf – proKLK7 activation, confirmation; shares compounds with KLK7 zymogen act; purified proKLK7, EDANS-DABCYL substrate fluorescence; scaled: vehicle 0, mature enzyme 100; activation, % at 7 µM; actives 68% (n = 3,200);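 active = activation, as change over the incubation, above the mean of all tested compounds plus 3 SD, cut at about 13% in these data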
EDANS-DABCYL int – counter-screen for kallikrein-7 activators: EDANS-DABCYL optical interference; EDANS-DABCYL substrate fluorescence interference, no enzyme, 4 h; solvent 0%, active enzyme control 100%; activation, % at 7 µM; shares compounds with KLK7 zymogen act; AID 686952; actives 80% (n = 3,200);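 active = activation above the all-compound mean plus 3 SD, ignoring values outside control-based bounds, cut at about 4.8% in these data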;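 note: value is the 4 h activation minus the activation read at time zero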
K7 EDANS ctr – EDANS fluorescence interference in dose response, no enzyme; AID 720493; shares compounds with KLK7 zymogen act; EC50, µM; EDANS-DABCYL peptide fluorescence interference; actives 20% (n = 250);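 active = compounds that raise the fluorescence signal in this interference counterscreen, with EC50 at or below 10 µM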;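 note: intact quenched peptide substrate alone read at 355 nm excitation and 520 nm emission; signal is fluorescence gain from T0 to T4 after four hours at room temperature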
* = called active by the depositor; i = inactive; / = not tested or not shown.

SMILES | ADAM10 inh | HGIII-sPLA2 inh | NRP1-CendR mod | KLK7 zymogen act | ADAM17 inh | KLK7 act conf | EDANS-DABCYL int | others
CCCCNC(=O)C1(C(=O)c2ccc(OC)cc2)CC(C(=O)OCC)=NO1 (stereo unspecified) | 3 | -1 | / | 0 | 2 | / | /
C[C@H]1COc2c(N3CCN(C)CC3)c(F)cc3c(=O)c(C(=O)O)cn1c23 | i | 1 | -22 | 172* | -458 | 55* | 56*
COC(=O)c1cc(-c2ccc(C(C)=O)cc2)c(=O)n2c1CCC2 | i | -5 | / | 39* | -278 | 72* | 71*
O=Cc1cn(-c2ccccc2)nc1-c1cc2cc(O)ccc2oc1=O | -248 | -6 | -47 | 197* | -73 | 561* | 549*
O=C(N=C1N(Cc2ccccc2)[C@@H](Cc2ccccc2)[C@]2(C=C3CCCCC3n3c(=O)n(-c4ccccc4)c(=O)n32)N1C(=O)OCc1ccccc1)c1ccccc1 (stereo partly specified) | -2 | 4 | / | 0 | -3 | / | /
COCCCN1C(=O)[C@H](CC(=O)NCC23CC4CC(CC(C4)C2)C3)[C@]2(C(=O)OC)CCCCC=C12 | 3 | -4 | / | 0 | 2 | / | /
CN1C(=O)c2ccccc2N(C)C1c1cccc(O)c1 (stereo unspecified) | i | 1 | -5 | 50* | i | 32* | 35*
CC(C)(C)N(NC(=O)Nc1ccccc1)C(=O)c1ccccc1 | 2 | 2 | 6 | 0 | -2 | / | /
COc1cc2c(cc1OC)C(C1C(=O)CCCC1=O)N(C(=O)CCl)CC2 (stereo unspecified) | i | 0 | 7 | 191* | -286 | 6 | 9.2*
O=C(C(=O)N1CCC(CNC(=O)c2ccccc2F)CC1)c1cc2ccccc2o1 | 2 | 2 | / | 0 | -3 | / | /
CCc1ccc(-c2ccc(C(=O)O)c(C)n2)cc1 | -7 | 16 | -1 | 0 | -6 | / | /
Cc1ccc(-c2cn3cccnc3n2)cc1 | i | 6 | 2 | 85* | i | 64* | 69*
COc1ccc(S(=O)(=O)N(C)Cc2ccc3c(c2)OCCO3)cc1 | 12 | -11 | 9 | 0 | 2 | / | /
CCCCn1c(=O)nc2n(-c3ccccc3C)c3ccccc3cc-2c1=O | -219 | -3 | -10 | 2 | -56 | / | /
COc1ccc(CN2C/C(=C/C3=CCCCC3)N(C(=O)OCc3ccccc3)C2=N)c(OC)c1 | 0 | -1 | / | 1 | 5 | / | /
Cc1oc2c(CN3CCCC(C)C3)c(O)ccc2c(=O)c1-c1ccccc1 (stereo unspecified) | i | -9 | 15 | 33* | -438 | 23* | 23*
Cc1ccc(Nc2nc(Cl)nc(NC3CCCCC3)n2)cc1 | 4 | 4 | 11 | 0 | -5 | / | /
COc1cc(C(Nc2ccccn2)c2c(NC(=O)c3ccco3)sc(C)c2C)cc(OC)c1OC (stereo unspecified) | 5 | -1 | -1 | 26* | -2 | -34 | -32
N=c1c(C(=O)NC2CCCCC2)cc2c(=O)n3ccccc3nc2n1CC1CCCO1 (stereo unspecified) | i | 7 | -7 | 53* | i | 8 | 21*
CCc1cc2c(CN3CCN(CCO)CC3)cc(=O)oc2cc1O | i | 1 | 7 | 49* | i | 57* | 67*
CCOC(=O)/C(C#N)=C/c1c(N2CCN(Cc3ccc4c(c3)OCO4)CC2)nc2c(C)cccn2c1=O | -9 | 4 | -23 | 0 | -3 | / | /
COc1cc2c(cc1OC)CN(CC(=O)NC(=O)NCc1ccco1)CC2 | -256 | 2 | -21 | 48* | -93 | 14* | 14*
C#CCNC(=O)C[C@H]1C[C@@]2(C(=O)OC)C(=C[C@H](C(C)C)O[C@@H]2C2CC2)N(Cc2ccc3c(c2)OCO3)C1=O | 4 | 0 | / | 0 | -1 | / | /
COc1cc2c(OC)cccc2cc1C(=O)O | -406 | 1 | 4 | 18* | -135 | 11 | 8.5*
CCCCN(CC)C(=O)c1cc2cc3ccc(OC)cc3nc2o1 | i | -13 | 3 | 13* | -372 | -5 | 0
SMILES | ADAM10 inh | HGIII-sPLA2 inh | NRP1-CendR mod | KLK7 zymogen act | ADAM17 inh | KLK7 act conf | EDANS-DABCYL int | others
COc1cc2ccccc2cc1C(=O)O | -33 | -3 | 3 | 0 | -13 | / | /
COc1ccc(OC)c(C=Nc2ccccc2-c2nc3ccccc3[nH]2)c1 | i | 0 | -1 | 31* | i | -142 | -118
COCCCn1c(=N)c(C(=O)NC2CCCCC2)cc2c(=O)n3ccccc3nc21 | i | 1 | -12 | 150* | i | 4 | -3
CS(=O)(=O)NN1C(=O)c2ccccc2NC1c1ccccc1 (stereo unspecified) | i | 6 | 1 | 79* | -219 | 10 | 15*
COC(=O)Cn1c2ccccc2c(=O)n1C(C)CBr (stereo unspecified) | i | 7 | -1 | 67* | -208 | 62* | 55*
CCOC(=O)[C@]12CCCC3=C1N(CCC3)C(=O)[C@@H](CC(=O)NCCCCc1ccccc1)C2 | 2 | -7 | / | 1 | -2 | / | /
CCN(CC)c1ccc(-c2nn3c(-c4ccccc4Cl)nnc3s2)cc1 | i | -2 | / | -33 | -240 | / | /
CN1CCN(C(=O)c2cc3c(=O)n4ccccc4nc3s2)CC1 | i | -3 | 16 | 48* | i | 70* | 71*
COc1cccc(Oc2c(C)oc3c(CN4CCOCC4)c(O)ccc3c2=O)c1 | -493 | 6 | -14 | 31* | -185 | 12 | 23*
COc1ccc(CCNc2ccc(S(N)(=O)=O)cn2)cc1 | -5 | -3 | 6 | 0 | -4 | / | /
COc1ccc(C2=CC(c3ccc(OC)c(OC)c3)n3nnnc3N2)c(OC)c1 (stereo unspecified) | -67 | -18 | 16 | 16* | -8 | 11 | -15
COc1cc2c(cc1OC)CN(Cc1cc(=O)n3cc(C)ccc3n1)CC2 | i | 4 | 6 | 33* | -246 | 29* | 33*
Nc1nc2sc3c(c2cc1C(=O)N1CCOCC1)CCCC3 | i | -1 | -2 | 14* | -168 | 12 | 14*
CCc1cc2c(=O)c(-c3nc4ccccc4n3C)coc2c(CN2CCC(C)CC2)c1O | -152 | 0 | 6 | 5 | -53 | / | /
COc1cc(OC)cc(C(=O)NC(=S)NNC(=O)[C@H]2C[C@@H]2c2ccccc2)c1 | 6 | -7 | -1 | 0 | 1 | / | /
COC(=O)[C@]12C[C@H](CC(=O)N3CCCCC3)C(=O)N(CCc3ccc(OC)c(OC)c3)C1=C[C@H](C(C)C)O[C@@H]2C1CC1 | -4 | -5 | / | 0 | -1 | / | /
COc1ccccc1NC(=O)COC(=O)c1[nH]c(=O)[nH]c(=O)c1N | -73 | 5 | 0 | 84* | -17 | 120* | 121*
